This note sets out measurements from PubChem BioAssay.

Each structure is given as a SMILES string.

The assay deals with Inhibin beta A chain (activin A). In words: small molecules binding activin A – biochemical, small-molecule microarray, 635 nm fluorescence scan, primary screen (AID 1107).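 Also: mouse activin A protein probed at 4.33 µg/mL on printed slides; score merges bound-protein fluorescence near 667 nm with spot signal-to-noise.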 The note with it: INHBA, higher = more signal.
Turning to `CCOC(=O)C1=CCC(c2ccco2)N(S(=O)(=O)c2ccc(C)cc2)C1` (configuration not stated), the composite z-score was found to be 1.35.
The same measure for `COCCOC(=O)N1C(=O)[C@@]2(c3cc(C#CCC(C(=O)OC)C(=O)OC)ccc31)[C@H](C(=O)NC[C@H](O)c1ccccc1)[C@H]1C(=O)O[C@H](c3ccccc3)[C@H](c3ccccc3)N1[C@@H]2c1ccc(OCCO)cc1`: 0.534.
The same measure for `CCCNC(=O)[C@@]1(Sc2ccc(C)cc2)CC(=O)N(C(C)C)[C@@H]1c1ccc(CO)cc1I`: 0.448; for `COC(=O)[C@@]1(Cc2ccc(F)cc2)[C@H]2c3cc(C(=O)N4CCCC4)n(C)c3C[C@H]2CN1C(=O)c1ccccc1`: 1.21.
The same measure for `O=C1O[C@H](c2ccccc2)[C@H](c2ccccc2)N2[C@H]1[C@@H](C(=O)N1CCCCCCC1)[C@]1(C(=O)Nc3ccc(C#CC4(O)CCCCCC4)cc31)[C@H]2c1ccc(O)cc1`: 1.79.
Compound `O=C1O[C@H](c2ccccc2)[C@H](c2ccccc2)N2[C@H]1[C@@H](C(=O)O)[C@]1(C(=O)Nc3ccc(C#CC4(O)CCCCCC4)cc31)[C@H]2c1ccc(O)cc1` gave a composite z-score of 0.138.
Regarding `COCCOC(=O)N1C(=O)[C@@]2(c3ccccc31)[C@H](c1ccccc1OCCO)N1[C@H](c3ccccc3)[C@H](c3ccccc3)OC(=O)[C@H]1[C@@H]2C(N)=O`, the composite z-score was determined as 0.186.
The same measure for `NC(=O)[C@@H]1[C@H]2C(=O)O[C@H](c3ccccc3)[C@H](c3ccccc3)N2[C@H](c2ccc(OCCO)cc2)[C@@]12C(=O)Nc1ccc(C#CCCO)cc12`: 0.297; for `Cc1cccc([C@H]2C[C@H]3C(Br)=C[C@@H]2C(=O)[C@]32CO2)c1`: 1.37; for `COc1ccc(C#Cc2ccc3c(c2)[C@]2(C(=O)N3)[C@H](C(=O)Nc3nc4ccccc4s3)[C@H]3C(=O)O[C@H](c4ccccc4)[C@H](c4ccccc4)N3[C@@H]2c2ccccc2OCCO)cc1`: 0.648.
As for `C=CCNC(=O)[C@@H]1[C@H]2C(=O)O[C@H](c3ccccc3)[C@H](c3ccccc3)N2[C@H](c2ccc(OCCO)cc2)[C@@]12C(=O)N(C(=O)OCCOC)c1ccc(C#CCCO)cc12`, the figure is 0.63; as for `COCC(=C=CC[C@@H](O)c1cccc(OCCO)c1)CCO`, 0.598.
The same measure for `COCCOC(=O)N1C(=O)[C@@]2(c3cc(C#CC4(O)CCCCCC4)ccc31)[C@H](C(=O)N1CCN(c3ncccn3)CC1)[C@H]1C(=O)O[C@H](c3ccccc3)[C@H](c3ccccc3)N1[C@@H]2c1ccccc1OCCO`: 0.521; for `[N-]=[N+]=Nc1ccccc1C[C@]1(C(=O)O)N=C(c2ccc(OCCCO)cc2)O[C@H]1c1ccccc1N=[N+]=[N-]`: 0.884.
Take `NC(=O)NCC#Cc1ccc2c(c1)[C@]1(C(=O)N2)[C@H](C(=O)N2CCN(c3ncccn3)CC2)[C@H]2C(=O)O[C@H](c3ccccc3)[C@H](c3ccccc3)N2[C@@H]1c1ccc(OCCO)cc1`: the composite z-score was determined as 0.926.
With `CN(C)C(=O)[C@@]1(Cc2ccccc2)COC(c2ccc(OCCCO)cc2)=N1`, the composite z-score is -0.512.
As for `CCN(CC)c1ccc(N2CC=CC34O[C@@H]5C=CCCOC(=O)C5[C@H]3C(=O)N(CCO)[C@@H]4C2=O)cc1` (some centres not stated), the composite z-score is -0.589.
`C[C@@H]1ON(c2ccc(I)cc2)[C@H](c2ccc(OC(=O)OC(C)(C)C)cc2)[C@H]1C(=O)N1C(=O)OC[C@H]1Cc1ccccc1` came in with a composite z-score of 0.0676.
As for `COc1cc(CO)cc(I)c1O[C@H]1C=C(C(=O)NCCO)C[C@@H](NCC2CCCCC2)[C@@H]1O`, the figure is 0.328.
The same measure for `C=CCNC(=O)[C@@H]1[C@H]2C(=O)O[C@H](c3ccccc3)[C@H](c3ccccc3)N2[C@H](c2ccc(O)cc2)[C@@]12C(=O)Nc1ccc(C#CCC(C(=O)OC)C(=O)OC)cc12`: 0.595.
The same measure for `CCOC(=O)C1=C[C@@H](c2ccccc2)N(S(=O)(=O)c2ccc(C)cc2)[C@H]1c1ccccc1`: 1.46; for `[N-]=[N+]=NC[C@H](Cc1ccccc1)NC(=O)c1ccccc1`: 0.382.
`COc1ccc(C(O)C2C=CC3C(=O)N(c4ccccc4)C(=O)C3N2Nc2ccccc2F)cc1` (configuration not stated) had a composite z-score of 0.685.
On to `C#C[C@@H](CC)O[Si](C#CCCCC#N)(C(C)C)C(C)C`, for which the composite z-score stood at 0.573.
The same measure for `CCCCCCCCCCC(O)C1C=CC2C(=O)N(C)C(=O)C2N1Nc1cc(OC)c(OC)c(OC)c1` (configuration not stated): 1.18; for `C=C[C@H](C)[C@H](OC(=O)Nc1ccc(OC)cc1)c1ccc(OCCO)cc1`: -0.801.
The same measure for `COCCOC(=O)N1C(=O)[C@@]2(c3cc(C#CC4(O)CCCCCC4)ccc31)[C@H](c1ccc(OCCO)cc1)N1[C@H](c3ccccc3)[C@H](c3ccccc3)OC(=O)[C@H]1[C@@H]2C(=O)Nc1nc2ccccc2s1`: 0.308.
